Cruzain Triton: qHTS Assay for Promiscuous and Specific Inhibitors of Cruzain (with detergent). Cruzipain (Trypanosoma cruzi), P25779. purified cruzain, Z-FR-AMC fluorescence, 0.01% Triton. Potency, µM, without a hit: max response, negative = inhibition, usual class: inhibitors. hit rate 0.43% among 200,000. AID 1478, 2009;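 further: plate controls were neutral wells for no effect and buffer without enzyme for full effect; nearly all actives have a fitted effect of over 40% in size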
Target sequence (P25779 123-467 limits assumed): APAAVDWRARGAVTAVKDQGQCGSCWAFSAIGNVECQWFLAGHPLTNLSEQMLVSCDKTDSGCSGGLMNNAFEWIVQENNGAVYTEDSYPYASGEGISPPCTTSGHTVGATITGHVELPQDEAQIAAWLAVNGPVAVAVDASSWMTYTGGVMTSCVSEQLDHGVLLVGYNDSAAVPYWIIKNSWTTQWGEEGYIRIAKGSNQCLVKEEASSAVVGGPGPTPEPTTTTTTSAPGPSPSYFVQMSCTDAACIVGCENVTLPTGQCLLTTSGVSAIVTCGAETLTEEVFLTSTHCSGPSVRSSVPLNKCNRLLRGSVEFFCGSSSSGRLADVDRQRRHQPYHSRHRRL
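Read-out: AMC fluorescence (360 nm excitation, 450 nm emission), four reads over 2 min, first-to-third difference used. Conditions: cruzain 1.5 nM, Z-FR-AMC 2 uM, pH 5.5 acetate, 5 mM DTT, 0.01% Triton X-100.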
Cruzain noTriton: qHTS Assay for Promiscuous and Specific Inhibitors of Cruzain (without detergent) | Cruzipain (Trypanosoma cruzi), P25779 | purified cruzain, Z-FR-AMC fluorescence, no detergent | Potency, µM, for inactives: max response, negative = inhibition, hits mostly inhibitors | hit rate 2.3% among 200,000 | AID 1476, 2009;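 further: plate controls were enzyme without inhibitor for no effect and buffer without enzyme for full effect; nearly all actives have a fitted effect of over 40% in size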
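Purified cruzain at 1.5 nM, pre-incubated 15 min with compound at room temperature in 100 mM sodium acetate pH 5.5, 5 mM DTT, 0.00005% Triton X-100. Reaction started with 2 uM Z-FR-AMC; AMC fluorescence increase over 60 s gives rate.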
Starred values were filed as active, the others as inactive; ? = inconclusive. In the library only some 2.5% were active in any assay of this set; here they are far more common. The call rests on the fitted dose curve; in most records, active means well fitted curve in the direction sought with a large enough effect; inconclusive means small, poorly fitted or top-dose-only effect, or another doubt; inactive means no such curve, though single readings can be large; an effect the other way counts as inactive or inconclusive. Potency means the concentration at half of the fitted maximal effect.

SMILES	Cruzain Triton	Cruzain noTriton
N#CC1=C(N)Oc2n[nH]c(-c3cccs3)c2C1c1ccoc1 (stereo not drawn)	-3.8%	-6.9%
O=C(CCn1cnc2ccccc2c1=O)Nc1nc(-c2ccc(Br)cc2)cs1	6.3%	25.1µM*
CCc1ccc(C2Sc3ccccc3NC3=C2C(=O)c2ccccc23)cc1 (stereo not drawn)	-8.0%	?
O=C(Cn1c(=O)c2cccn2c2cccnc21)NCc1ccccc1F	-3.8%	8.2%
Cc1ccc(NC(=O)CSC2=Nc3ccccc3C3=NC(Cc4ccccc4)C(=O)N23)cc1C (stereo not drawn)	-6.0%	-20.6%
Cc1ccc(CN2CCN(CC(=O)NCc3ccccc3Cl)C2=O)cc1	-3.4%	-9.0%
O=C(CSc1nc2ccccc2o1)Nc1nc(-c2ccccc2)cs1	-3.7%	?
Cc1ccc(-n2cccc2/C=C2/NC(=O)N(CC(=O)Nc3cccc(C)c3)C2=O)cc1	-3.9%	5.01µM*
CN(C)S(=O)(=O)c1cccc(N=C2NN=C(c3ccccc3)CS2)c1	-2.6%	31.6µM*
Cc1[nH]c2ccccc2c1C(=O)CSc1nc2cc(S(=O)(=O)N3CCCCC3)ccc2o1	0.7%	25.1µM*
C=C(C)CN=C1SC(C(=O)Nc2sc3c(c2C(=O)OC)CCC3)C(N)=C1C(N)=O (stereo not drawn)	-5.0%	-17.8%
CCOc1ccc(C(=O)Nc2ccc(NC(=O)c3cccs3)cc2)cc1[N+](=O)[O-]	3.6%	7.94µM*
CN(Cc1ccc(F)cc1)S(=O)(=O)c1nnc(NC(=O)c2ccccc2Cl)s1	-18.7%	?
COc1ccccc1Nc1nc(-c2sc(NC(=O)CC(C)C)nc2C)cs1	-2.2%	?
COc1ccc(-c2cc3ccccc3oc2=O)cc1NC(=O)c1ccc(Br)o1	-21.0%	25.1µM*
CCC(SC1=N/C(=C/c2ccccc2)C(=O)N1c1ccccc1)C(=O)Nc1cc(C)on1 (stereo not drawn)	-1.3%	31.6µM*
CCc1nnc(NC(=O)c2ccc(S(=O)(=O)N3CCc4ccccc4C3)cc2)s1	3.6%	?
CCOc1ccc(N2CC(=O)N(c3ccc(OCC)cc3)CC2=O)cc1	1.0%	-9.3%
COc1cccc(-c2nn(-c3ccccc3)cc2/C=C\C(=O)c2cccs2)c1	3.2%	12.6µM*
O=C(CSc1ncnc2c1oc1ccccc12)Nc1cccc(Cl)c1	-3.0%	-10.6%
Cc1cc(C(=O)CSc2nnc(N)s2)c(C)n1CCc1ccc(F)cc1	3.4%	15.8µM*
COc1ccc(N2CC(NC(=O)c3ccc(Br)o3)CC2=O)cc1 (stereo not drawn)	0.4%	-1.0%
CCCn1c(=N)c(C(=O)NCc2cccnc2)cc2c(=O)n3cc(C)ccc3nc21	1.8%	23.1%
Clc1nnc(N/N=C/c2ccccc2)c2ccccc12	-6.7%	4.0%
CCOC(=O)N1CCc2c(sc3c2c(=O)n(CCc2ccccc2)c(=O)n3Cc2c(F)cccc2Cl)C1	0.6%	-0.1%
SMILES	Cruzain Triton	Cruzain noTriton
COc1cccc([C@@H]2Oc3ccc(Br)cc3C[C@H]2OC(=O)Nc2ccc(C)c(Br)c2)c1	2.2%	-5.5%
CC(=O)c1ccc(N2C(=O)N(CC(=O)c3ccc(C)cc3)c3ccccc3S2(=O)=O)cc1	-0.3%	?
Cc1ccc(S(=O)(=O)NC(CC(N)=O)C(=O)O)cc1 (stereo not drawn)	4.2%	1.3%
O=C(NCc1ccc2c(c1)OCO2)C1CCN(c2ccc(S(=O)(=O)N3CCCC3)cc2)CC1	-1.1%	25.1µM*
CS/C(N)=C(C#N)/C(C#N)=C(\N)SC	0.9%	-9.6%
c1ccc(-c2nc(-c3ccccc3)c(Nc3ccc4ccccc4c3)o2)cc1	7.8%	7.0%
C#CCn1c(=NC(=O)c2ccc(S(=O)(=O)N3CCCc4ccccc43)cc2)sc2cc(S(N)(=O)=O)ccc21	-2.0%	7.94µM*
Nc1ccc(N2CCCCCC2)cc1	-8.6%	31.6µM*
O=C(Nc1ccc2oc(=O)ccc2c1)c1cc2ccccc2o1	-2.9%	-28.7%
Cc1ccc(-n2ncc3c(=O)[nH]c(SCC(=O)N4CCN(c5ccccc5)CC4)nc32)cc1	0.5%	25.1µM*
Cc1cccc(N2C(=O)NC(=O)/C(=C\c3cccn3-c3ccc(Cl)cc3)C2=O)c1	-1.9%	-29.1%
Cc1cccc(-n2c(C)cc(/C=C3/C(=N)N4C(c5ccccc5)=CSC4=NC3=O)c2C)c1	-3.5%	5.01µM*
COc1cc(Cl)c(C)cc1NC(=O)Cn1cnc2sc(C)c(S(=O)(=O)N3CCCCC3)c2c1=O	-6.5%	-0.3%
CCOc1ccc(CN(CCc2ccc3c(c2)OCO3)Cc2cc(OC)c(OC)cc2OC)cc1	-2.7%	3.1%
COc1cccc(NC(=O)CN2C(=O)CC(c3ccco3)Sc3ccccc32)c1 (stereo not drawn)	-5.5%	0.3%
Cc1cc(C)c2[nH]c(=O)c(CN(Cc3cccs3)C(=S)NCc3ccco3)cc2c1	-3.3%	?
Clc1nc2ccccc2cc1/C=N/Nc1nc2ccccc2[nH]1	28.2µM*	?
Cc1nnc(N/N=C/c2ccc(O)c([N+](=O)[O-])c2)[nH]c1=O	-3.7%	-3.5%

Assay outcomes as filed in PubChem.
